Structures are written as SMILES. About 1,100 (44%) of roughly 2,500 compounds were called active. The set was probably picked from earlier hits. This is one part of the list. Values without a mark were called inactive.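 The calls were made as follows: active = inhibition above 50% at 4 µM in the single-point screen; inactive = inhibition of 50% or less.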

This experiment in a line: blockers of TNF-a NF-kB luciferase induction – cell-based, HEK293T NF-kB-Luc, luminescence, selectivity assay for NOD1/NOD2 signaling inhibitor project, primary screen (AID 1852). Conditions: TNF-a induced, 14 h, at 4 µM, hits give high values.
In the case of `CCS(=O)(=O)c1nnnn1-c1ccccc1S(C)(=O)=O`, the inhibition is 43.2%.
For the compound `Cc1ccc2oc(/N=C(\N)NC(=O)C(C)(C)C)nc2c1`, the inhibition is 40.4%.
Consider `O=C(Nc1nnc(-c2ccc3c(c2)CCCC3)o1)c1ccccc1Cl`, for which the inhibition is 106% (active).
For `O=C(Nc1cccc(-c2ccc(N3CCCCC3)nn2)c1)C(F)(F)F`, the inhibition was -90.7%.
For `O=C(/C=C/c1cccs1)Nc1sc2c(c1C(=O)O)CCCC2` the value was 17.8%.
As for `COc1ccc(/C=C/C(=O)C2CC2)cc1Cn1nc(C)c([N+](=O)[O-])c1C`, the inhibition is 36.6%.
Consider `c1ccc(CN2CCN(c3ncnc4c3[nH]c3ccccc34)CC2)cc1`, for which the inhibition was 73.4% (active).
With `CCn1c(=O)cc(SCC(=O)Nc2ccc(C)cn2)c2ccccc21` the figure was 35.4%; with `O=[N+]([O-])c1cccc(/C=N\N=C2c3ccccc3-c3ccccc32)c1O`, 7.7%; with `COc1cc(/C=C2\C(=N)N3N=C(S(C)(=O)=O)SC3=NC2=O)ccc1OCCOc1ccc(C)cc1`, -39.5%.
For `c1cc(-c2nnc3sc(C4CCCCC4)nn23)ccn1` the value was 57.5% (active); for `O=C(Nc1ccc(S(=O)(=O)N2CCOCC2)cc1)c1cc(-c2cc(Cl)ccc2O)n[nH]1`, -2.1%.
For `O=C(CSc1n[nH]c(-c2ccccn2)n1)Nc1ccc(Cl)cc1` the value was 80.1% (active); for `COc1ccccc1N1CCN(c2nc(C)nc3c2oc2ccccc23)CC1`, 68.6% (active); for `COc1cccc(C(=O)/C=C/c2ccc(OCC#N)c(OC)c2)c1`, -58.9%.
`CCOC(=O)N1CCN(C(=O)c2ccc(Cn3c(=S)[nH]c4cc5c(cc4c3=O)OCO5)cc2)CC1`: the inhibition is 55.2% (active).
With `O=C(N/N=C/c1cc(Cl)c(O)c(Cl)c1)c1cc2c(ccc3ccccc32)o1`, the inhibition was 42.9%.
For the compound `O=C(CCl)Nc1cn(-c2ccccc2)nc1-c1ccccc1`, the inhibition was -13.7%.
For `COc1cccc(N2CCN(c3ncnc4c3[nH]c3ccccc34)CC2C)c1` (stereo unspecified) the value was 106% (active).
Take `CCOc1ccc(Nc2nc(N)nc(CCl)n2)cc1`: the inhibition was 65.6% (active).
With `Cc1[nH]nc2ncc(C(=O)c3ccccc3O)cc12` the figure was 67.9% (active); with `Cc1ccc(C(=O)N2CCN(c3ccc(F)cc3)CC2)cc1S(=O)(=O)N1CCCCC1`, 43.8%; with `Cc1ccc2c(C)ccc(O)c2n1`, -70.6%.
For `COc1ccc2[nH]c(=O)c3c(c2c1)OC(C)(C)C=C3` the value was 74.7% (active); for `Cc1cc(Nc2nc3ccccc3nc2Cl)n(-c2ccc([N+](=O)[O-])cc2)n1`, 28.5%; for `N/C(=N\OC(=O)c1cccc2ccccc12)c1ccc(Br)cc1`, -0.8%.
For `O=C1/C(=C\c2cccnc2)CN(Cc2ccccc2)C/C1=C\c1cccnc1` the value was 107% (active); for `O=C(NC(=S)N1CCN(Cc2ccc3c(c2)OCO3)CC1)c1cccc(Br)c1`, 76.1% (active).
On to `COC(=O)/C=C\C(=O)Nc1cccc([N+](=O)[O-])c1`, for which the inhibition was 28.4%.
For `O=C(Cn1ncc(Cl)c(Cl)c1=O)c1ccc(Cl)cc1`, the inhibition is 75.4% (active).
Take `O=C(C(Cl)Cl)N1c2ccccc2OCC1c1ccccc1` (stereo unspecified): the inhibition is 37.8%.
As to `CC1CCN(C(=O)c2ccc(S(=O)(=O)Cc3cc(F)ccc3F)c([N+](=O)[O-])c2)CC1`, the inhibition was 50.4% (active).
As to `O=C(CCl)Nc1cc(-c2ccccc2)nn1-c1ccccc1`, the inhibition is -25.8%.
As to `N#Cc1cccc(NC(=O)COC(=O)c2ccccc2C(=O)c2ccc(Cl)c([N+](=O)[O-])c2)c1`, the inhibition was 83.2% (active).
Consider `Cc1ccc(C(=O)CN2C(=O)c3ccccc3S2(=O)=O)cc1`, for which the inhibition is 85.1% (active).
On to `C=CCN(c1ccccc1OC)S(=O)(=O)c1ccc(Cl)c(C(=O)Nc2ccc(N3CCOCC3)cc2)c1`, for which the inhibition was 25.4%.
With `Cc1ccc(CC(=O)Nc2ccncc2)cc1`, the inhibition was 38.6%.
Take `COc1ccc(CCNc2ncnc3cc(OC)c(OC)cc23)cc1OC`: the inhibition is 54.8% (active).
Take `O=C(c1[nH]ncc1-c1cccc(Br)c1)C1CO1` (stereo unspecified): the inhibition was 33.6%.
For `COC(CN(C(=O)CCl)C(C(=O)NC1CCCCC1)c1ccccc1C)OC` (stereo unspecified) the value was 63.2% (active); for `CC(C)(C)c1cc(NC(=O)CCl)n(-c2ccccc2)n1`, 52.2% (active).
Turning to `Cc1c(C(=O)N/N=C/c2c(O)ccc3ccccc23)nnn1-c1nonc1N`, the inhibition was 89% (active).
For the compound `CCCCCCc1cc2cc(S(=O)(=O)c3ccc(Cl)cc3)c(=O)oc2cc1O`, the inhibition is 65.1% (active).
For `O=C1/C(=C/c2cccnc2)CCC/C1=C\c1cccnc1` the value was 104% (active); for `COc1cc(C(=O)N/N=C(\c2ccccc2)c2ccccn2)cc(OC)c1OC`, 64% (active).
On to `Cc1ccccc1-n1cnc2c(sc3nc(N4CCOCC4)c4c(c32)CCCC4)c1=O`, for which the inhibition was 18.7%.
As to `Cc1ccc(NC(=O)CSc2ncnc3ccccc23)cc1S(=O)(=O)N1CCOCC1`, the inhibition was 39.8%.
Regarding `CCn1nc([N+](=O)[O-])c(C(C#N)c2nc3cc(C(F)(F)F)ccc3s2)c(Cl)c1=O` (stereo unspecified), the inhibition was 34.1%.
With `CCOC(=O)C1=C(C)N=c2s/c(=C/c3cccc([N+](=O)[O-])c3O)c(=O)n2C1c1ccccc1` (stereo unspecified) the figure was 74.5% (active); with `CC(/C=C/c1ccccc1)=N/NC(=O)c1cccc(Br)c1`, 13.3%.
For `COc1ccc(C)cc1NC(=O)c1sc2ncnc(N3CCN(c4ccccn4)CC3)c2c1C` the value was -10%; for `O=C(N/N=C/c1cc(Br)c(Br)s1)c1ccncc1`, 2.7%; for `CC(=O)c1ccc(Sc2nnnn2-c2ccccc2)c([N+](=O)[O-])c1`, 61.3% (active).
As for `COc1ccc(-n2c(Cc3cccn3C)nnc2SCC(=O)Nc2cccc(Cl)c2)cc1`, the inhibition is 14.7%.
As to `Cc1ccc(S(=O)(=O)NCc2ccc(C(=O)N3CCN(c4ccc([N+](=O)[O-])cc4)CC3)cc2)cc1`, the inhibition was 43.8%.
In the case of `CCc1cccc(CC)c1NC(=O)CN1CCc2cc(OC)c(OC)cc2C1`, the inhibition is 23.9%.
Turning to `CCc1cc(C(=O)N/N=C/c2ccc(O)cc2O)c2ccccc2n1`, the inhibition was 50.7% (active).
For `CCCN(CCC)c1ncnc2nc[nH]c12` the value was 83.4% (active); for `O=C(CSc1nc2nc(-c3cccs3)cc(C(F)(F)F)c2c(=O)[nH]1)Nc1ccc(F)c(F)c1`, 86% (active).
For the compound `CC(C)NC(=O)c1ccc(Sc2ccccc2)c([N+](=O)[O-])c1`, the inhibition was 16.7%.
With `Cc1cccc(N2CCN(C(=O)Cc3cn(C)c4ccccc34)CC2)c1C` the figure was -31.6%; with `CC1CCCCC1NC(=O)/C(C#N)=C/C=C/c1ccccc1[N+](=O)[O-]` (stereo unspecified), 47.1%.
For `CC(=O)c1cn(CCOc2ccccc2C)c2ccccc12` the value was 46.6%; for `CC(C)(C)c1ccc(-c2noc(CCC(=O)Nc3cccnc3)n2)cc1`, 71.6% (active); for `CCN(CCn1cccn1)C(=O)CC1C(=O)NCCN1CCc1ccccc1` (stereo unspecified), 50.2% (active).
Take `CC(C)CC[n+]1ccccc1/C=C/c1ccc(N(C)C)cc1`: the inhibition was 74.3% (active).

The record behind these values is PubChem BioAssay AID1852 (Sanford-Burnham Center for Chemical Genomics, 2009).
